Inconclusive results are not listed. Activity calls are given as the source filed them. The call rests on the fitted dose curve; in most records, active means well fitted cell-killing curve with a large enough effect; inconclusive means small, poorly fitted or top-dose-only effect; inactive means flat fitted curve, though single readings scatter.
test: Cell Viability - LYMP2-026 (AID 989); details: LYMP2-026 lymphoblastoid cell viability, qHTS; series mostly up to 92.2 µM; activity change, negative = cytotoxic: at the top concentration;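 further: cells exposed to compound for 24 h at 37 °C; nearly all actives have a fitted effect of over 50% in size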
Description: NIH Chemical Genomics Center [NCGC]
NIH Molecular Libraries Screening Centers Network [MLSCN]
National Institutes of Environmental Health Sciences [NIEHS]
National Toxicology Program [NTP]
We have developed a 1536-well cell-based assay for quantitative high throughput screening (qHTS) against a number of cell lines to determine in vitro cytotoxicity of small molecules. This particular assay uses a human lymphoblastoid cell line (LYMP2-026) purchased from Coriell Institute for Medical Research.
NCGC Assay Protocol Summary:
The CellTiter-Glo luminescent cell viability assay (Promega) is a homogeneous method to measure the number of viable cells in culture. The end point readout of this assay is based on quantitation of intracellular ATP, an indicator of metabolic activity, using the luciferase reaction. Luciferase catalyzes the oxidation of beetle Luciferin to oxyluciferin and light in the presence of ATP. The luminescent signal is proportional to amount of ATP present.
Using the CellTiter-Glo luminescent cell viability assay, the amount of cellular ATP was measured in the lymphoblastoid cell line with complete culture medium following compound treatment for 24 hours. The assay was performed in opaque white Kalypsys 1536-well plates. In the screen, tetraoctylammonium bromide was used as positive control. Library compounds were measured for their ability to cause acute toxicity in the cell line, as reflected by a decrease in intracellular ATP levels, in a concentration-dependent manner. […] AC50 values were determined from concentration-response data modeled with the standard Hill equation.
qHTS protocol for CellTiter Glo lymphoblastoid cellular assay
[Step] [Parameter] [Value] [Description]
1. Reagent; 5 uL; 2500 lymphoblastoid cells/well
2. Time; 5 hr; 37 C incubation
4. Controls; 23 nL; Tetraoctylammonium bromide 6.4pM to 92 uM
5. Time; 24 hr; 37 C incubation
6. Reagent; 5 uL; CellTiter Glo reagent
7. Time; 30 min; Room Temperature
8. Detection; Luminescence; Viewlux plate reader
Keywords: cell viability, cytotoxicity, lymphoblastoid cell line, luminescence, NTPHTS, NTPHTS_NCGC, NIEHS, DSSTox, MLSMR, MLSCN, NIH Roadmap, qHTS, NCGC
On the % scale 0 is the no-effect control and ±100 the full control effect.

SMILES | activity change, negative = cytotoxic
BrCCc1ccccc1 | 0.429% (inactive)
C(CCOCC1CO1)COCC1CO1 (stereo not given) | -24.8% (inactive)
CCCCOC(=O)c1ccccc1N | 6.09% (inactive)
CC(=O)[O-].CC(=O)[O-].CC(=O)[O-].[Cr+3] | -4.32% (inactive)
CCCCCOC(=O)c1ccccc1C(=O)OCCCCC | -7.07% (inactive)
Nc1c(Br)cc([N+](=O)[O-])cc1[N+](=O)[O-] | 6.3% (inactive)
C=C(Cl)CCl | -2.82% (inactive)
Nc1cccc(Cl)c1 | -4.2% (inactive)
CCCCNC(=O)n1c(NC(=O)OC)nc2ccccc21 | -11.5% (inactive)
N#C/C(N)=C(/N)C#N | 0.0195% (inactive)
Clc1ccc(Cl)c(Cl)c1 | 0.38% (inactive)
ClCC(Cl)Cl | 2.35% (inactive)
COc1ccc(C=O)cc1 | 6.84% (inactive)
CCCN(CCC)c1c([N+](=O)[O-])cc(C(F)(F)F)cc1[N+](=O)[O-] | -5.76% (inactive)
Clc1cccc2ccccc12 | -4.36% (inactive)
Oc1c(Cl)cccc1Cl | 5.35% (inactive)
CC(Cl)CCl (stereo not given) | -3.7% (inactive)
CCC/C=N/O | -2.13% (inactive)
CC(C)OC(=O)Cc1ccccc1 | -6.58% (inactive)
O=[N+]([O-])c1ccc2c3c(cccc13)CC2 | -1.68% (inactive)

SMILES | activity change, negative = cytotoxic
Cc1ccc(N)cc1Cl | -1.81% (inactive)
[O-][Cl+]O | 5.5% (inactive)
Cc1ccc(N)cc1N | -4.41% (inactive)
O=S(=O)(O)F | 2.09% (inactive)
CCCCCC[N+](=O)[O-] | 2.99% (inactive)
N#CCCC#N | -3.98% (inactive)
C=CC=O | -11.3% (inactive)
Cc1ccc(N)cc1C | -6.86% (inactive)
O=[N+]([O-])c1cccc(O)c1 | -5.16% (inactive)
CNC(=O)O/N=C/C(C)(C)S(C)=O (stereo not given) | -3.01% (inactive)
Cc1ccc(N=C=O)cc1N=C=O | 5.13% (inactive)
CN(C)c1ccc(N(C)C)cc1 | -23.1% (inactive)
CC(=O)CCC(C)=O | 1.08% (inactive)
N#CC(Br)Br | -28.8% (inactive)
O=[N+]([O-])c1cc(Cl)c(Cl)cc1Cl | -3.17% (inactive)
CC(C)CC(C)N (stereo not given) | -7.35% (inactive)
O=C(Cc1ccccc1)OCc1ccccc1 | -5.77% (inactive)
c1ccoc1 | -4.71% (inactive)
Nc1cc(Cl)ccc1Cl | 4.5% (inactive)
S=c1[nH]c2ccccc2[nH]1 | -0.397% (inactive)
